Calls of active or inactive are those of the source.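 Rule for the calls: active = cell killing, with a fitted half-maximal concentration at or below twice the top valid dose tested; inconclusive = flat curve losing 30 to 70% signal, or unreliable fit; inactive = effect in the rising direction, plus the rest.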

The test in a line: viability loss in A549 lung cells – cell-based, CellTiter-Glo luminescence, 72 h, dry powder, cytotoxicity control, dose response (AID 1053193). Conditions: CellTiter-Glo ATP luminescence; series mostly up to 50 µM. A general note: Cellular ATP, detected with luciferase, serves as a proxy for viable cell number.
Turning to `Cc1ccc(S(=O)(=O)NCc2ccc3c(c2)cc(C)n3C)cc1`, the compound was classed as inactive.
The same measure for `CCc1cccc2c1NC1(CCCC1)CC2C` (stereo not given): “inactive”.
As for `Cc1cc(C)c(S(=O)(=O)NCCn2c(C)cc3ccccc32)c(C)c1`, the compound was classed as inactive.
The same measure for `COc1ccc(Nc2ccccc2N)cc1`: “inactive”; for `O=C(O)C1CCN(c2nc(-c3ccccc3)c3cc(Br)ccc3n2)CC1`: “inactive”.
Turning to `Cc1cc2cc(CNC(=O)Nc3ccc(Cl)c(Cl)c3)ccc2n1C`, the outcome was inactive.
The entry for `CCc1ccc(-n2c(=S)sc3c(=O)n(-c4ccccc4C)c(SCC(=O)O)nc32)cc1` is “inactive”; for `Cc1cccc(NC(=O)NCc2ccc3c(c2)cc(C)n3C)c1` it is “inactive”; for `Cc1cc2ccccc2n1CCNC(=O)COc1ccc2ccccc2c1` it is “inactive”.
With `O=C(c1c(F)cccc1F)N(Cc1ccccc1)Cc1ccccc1`, the outcome was inactive.
The same measure for `OCc1ccc(-c2nn(Cc3ccccc3)c3ccccc23)o1`: “inactive”.
The same measure for `COc1cc(CC2C(=O)Nc3ccccc32)cc(C)c1O` (stereo not given): “inactive”; for `CNc1ccccc1C(C)(C)c1cc(-c2cccc(OC)c2)no1`: “inactive”.
As for `Cc1cc2cc(CNC(=O)Nc3cccc(Cl)c3)ccc2n1C`, the compound was classed as inactive.
Take `Cc1ccc(CSc2nc3[nH]ncc3c(=O)[nH]2)cc1`: the call was inactive.

The values above are taken from PubChem BioAssay AID1053193 (Broad Institute, 2014).
